The source made the active and inactive calls. The call rests on the fitted dose curve.
target: Thyrotropin-releasing hormone receptor (Homo sapiens) (UniProt P34981); test: qHTS assay to identify small molecule agonists of the thyrotropin-releasing hormone receptor (TRHR) signaling pathway (AID 1346891); settings: TRHR-HEK293 calcium fluorescence, agonist mode; series mostly up to 57.6 µM;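 further: HEK293 cells expressing TRHR with calcium dye readout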
Text: National Center for Advancing Translational Sciences [NCATS] NIH Chemical Genomics Center [NCGC] U.S. Environmental Protection Agency [EPA] National Institutes of Environmental Health Sciences [NIEHS] National Toxicology Program [NTP] Assay overview: Thyrotropin-releasing hormone (TRH) receptor (TRHR) is a G-protein-coupled receptor which binds the tripeptide thyrotropin releasing hormone. TRHR is found in the brain and, when bound by TRH, acts (through phospholipase C) to increase intracellular inositol trisphosphate. It plays a crucial role in the anterior pituitary where it controls the synthesis and secretion of thyroid stimulating hormone and prolactin. The TRHR-Hek293 assay is a cell-based assay, and it has the potential to screen G protein-coupled receptors. A compound/drug can either activate (agonist) or suppress (antagonist) GPCRs that can be monitored by levels of intracellular calcium. Using this assay, the Tox21 10K compound library was screened to identify potential TRHR agonists.
Assay Protocol Summary: The TRHR-Hek293 cells were dispensed at 1500cells/4uL/well in 1536-well black-clear bottom plates using a Multidrop dispenser. After the assay plates were incubated at a 37 C/5% CO2 incubator for 18 hours, 4 uL of Dye-Loading Solution was added to each well. The plates were incubated at 37 C for 2 hours. For agonist mode, 23 nL of compounds dissolved in DMSO, positive controls or DMSO only was transferred to the assay plate by a pin tool. The fluorescence intensity in the plates was measured using FDSS 7000EX kinetic plate reader for 3 min at 1 sec intervals. Each test compound was measured at 15 concentrations and in triplicates.

Thyrotropin-releasing hormone receptor (Homo sapiens), sequence (P34981 whole entry, looked up): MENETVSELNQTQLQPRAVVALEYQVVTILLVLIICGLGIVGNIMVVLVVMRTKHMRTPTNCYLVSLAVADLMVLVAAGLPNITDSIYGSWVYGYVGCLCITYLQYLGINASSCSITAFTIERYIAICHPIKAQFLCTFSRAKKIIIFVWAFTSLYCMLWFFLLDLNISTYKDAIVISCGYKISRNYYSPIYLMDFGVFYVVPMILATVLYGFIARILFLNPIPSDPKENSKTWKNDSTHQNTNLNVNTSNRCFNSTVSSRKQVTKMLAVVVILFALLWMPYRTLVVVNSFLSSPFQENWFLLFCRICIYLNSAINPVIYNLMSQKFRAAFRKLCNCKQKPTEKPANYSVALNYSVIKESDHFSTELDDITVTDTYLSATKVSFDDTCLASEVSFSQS

Structure (SMILES) | outcome
Nc1ccc([As](=O)(O)O)cc1 | inactive
COc1cc(-c2ccc(N)c(OC)c2)ccc1N | inactive
CCOP(=S)(OCC)Oc1cc(C)nc(C(C)C)n1 | inactive
Cc1ccc(O)c(C)c1 | inactive
CCCCC(CC)C(=O)Cl (stereo not given) | inactive
COS(=O)(=O)OC | inactive
O=C(O)COc1ccccc1 | inactive
Sc1ccccc1 | inactive
CN(C)C(=O)C(c1ccccc1)c1ccccc1 | inactive
CNC(=O)O/N=C/C(C)(C)S(C)=O (stereo not given) | inactive
CC(C)CCCCCCOC(=O)c1ccccc1C(=O)OCCCCCCC(C)C | inactive
C[C@H]1C(=O)O[C@@H]2CCN3CC=C(COC(=O)[C@](C)(O)[C@]1(C)O)[C@H]23 | inactive
Cc1ccc(N=C=O)cc1N=C=O | inactive
N#Cc1cccc(C#N)c1 | inactive
CC(C)(C)C(=O)CCl | inactive
N#CN=C(N)N | inactive
Nc1ccc(N)cc1 | inactive
CSc1nnc(C(C)(C)C)c(=O)n1N | inactive
Nc1cc(Cl)cc(Cl)c1 | inactive
O=C(O)c1cc(Oc2ccc(C(F)(F)F)cc2Cl)ccc1[N+](=O)[O-] | inactive

Structure (SMILES) | outcome
c1ccc2c(c1)CCCC2 | inactive
CN(C)C(=O)Cl | inactive
CN(C)CCC#N | inactive
CN(C)C(=O)Nc1cccc(C(F)(F)F)c1 | inactive
COP(=S)(OC)SCN1C(=O)c2ccccc2C1=O | inactive
CCNc1nc(Cl)nc(NC(C)C)n1 | inactive
OC[C@@H](O)[C@H]1O[C@@H]2O[C@H](C(Cl)(Cl)Cl)O[C@@H]2[C@H]1O | inactive
CC12CC1(C)C(=O)N(c1cc(Cl)cc(Cl)c1)C2=O (stereo not given) | inactive
COP(=S)(OC)Oc1ccc(SC)c(C)c1 | inactive
O=C(O)C(Br)Br | inactive
C=CC#N | inactive
Nc1nc(N)nc(NC2CC2)n1 | inactive
CC(=O)/C=C/c1ccccc1 | inactive
Cc1cccc(N)c1 | inactive
COc1nc(NC(C)C)nc(NC(C)C)n1 | inactive
Oc1ccc(Cl)cc1 | inactive
O=C(O)Cc1ccccc1 | inactive
Cc1cccc(C)c1N | inactive
N#Cc1ccccn1 | inactive
CNC(=O)O/N=C/C(C)(C)S(C)(=O)=O | inactive
